Test results: PubChem BioAssay (NCATS)
Inconclusive results are not listed. Activity calls are given as the source filed them. Calls follow the shape of the dose curve; as a rule, active = well fitted inhibition curve with a large enough effect; inconclusive = small, poorly fitted or top-dose-only effect; inactive = flat fitted curve, though single readings scatter. Where a SMILES comes first, the peptide text is derived from it. Bridges are numbered along the chain shown (N, C = ends). [ ]: non-standard residue; d: D form. hArg = N=C(N)NCCCC[C@H](N)C(=O)O; Mpa = O=C(O)CCS

How the values were obtained:
Assay in all cases: qHTS profiling for inhibitors of Plasmodium falciparum proliferation (AID 504749); also: nearly all actives have a fitted effect of over 60% in size
Details in all cases: P. falciparum in erythrocytes, SYBR Green DNA, 72 h; series mostly up to 28.7 µM
AS120 = test system: AS120
Summary of the method: (§1)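 Infected RBCs, 0.3% parasitemia/2.5% Hct final; cpd 72 h, 37 C, 5% CO2; lysis buffer with saponin/triton/SYBR Green I, o/n RT dark; FI 485/535; norm. to artemisinin (0.29 uM) and DMSO.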

ATS189 = test system: ATS189
Summary of the method: as §1

ATS95 = test system: ATS95
Summary of the method: as §1

C2A = test system: C2A
Summary of the method: as §1

CP185 = test system: CP185
Summary of the method: as §1

CP191 = test system: CP191
Summary of the method: as §1

CP192 = test system: CP192
Summary of the method: as §1

CP194 = test system: CP194
Summary of the method: as §1

CP201 = test system: CP201
Summary of the method: as §1

CP203 = test system: CP203
Summary of the method: as §1

CP211 = test system: CP211
Summary of the method: as §1

CP215 = test system: CP215
Summary of the method: as §1

CP217 = test system: CP217
Summary of the method: as §1

CP237 = test system: CP237
Summary of the method: as §1

CP238 = test system: CP238
Summary of the method: as §1

CP247 = test system: CP247
Summary of the method: as §1

CP250 = test system: CP250
Summary of the method: as §1

CP252 = test system: CP252
Summary of the method: as §1

CP256 = test system: CP256
Summary of the method: as §1

CP260 = test system: CP260
Summary of the method: as §1

Measured: Potency

COc1cc(O)cc(O)c1
inactive: all assays above

C[C@@H]1CCC[C@H](C)N1
inactive: all assays above

CNc1c2c(nn1C)CCCC2
inactive: all assays above

CCOc1ccc(C(=O)OCCN(CC)CC)cc1
inactive: all assays above

C=CCSCC1Nc2cc(Cl)c(S(N)(=O)=O)cc2S(=O)(=O)N1 (stereo not given)
not listed: CP260
inactive: all other assays above

CC(=O)SC[C@@H](Cc1ccccc1)C(=O)NCC(=O)OCc1ccccc1
inactive: all assays above

NC(=O)[C@@H]1CSSCCC(=O)N[C@@H](CCCCN=C(N)N)C(=O)NCC(=O)N[C@@H](CC(=O)O)C(=O)N[C@@H](Cc2c[nH]c3ccccc23)C(=O)N2CCC[C@H]2C(=O)N1 ([Mpa][hArg]GDWPC-NH2; disulfide 1-7)
inactive: all assays above

CCc1cccc(CC)c1NC(=O)CN(CC(=O)O)CC(=O)O
inactive: all assays above

CCN(CC)CCc1nc(-c2ccccc2)no1
not listed: CP260
inactive: all other assays above

O=C(O)CCCCC1CCSS1 (stereo not given)
inactive: all assays above

CC1CC(OC(=O)c2ccccc2O)CC(C)(C)C1 (stereo not given)
inactive: all assays above

O=C(O)CCCc1ccccc1
not listed: CP260
inactive: all other assays above

Cc1ccsc1C(=CCCN1CCC[C@@H](C(=O)O)C1)c1sccc1C
inactive: all assays above

CCCC(O)C(CC)CO (stereo not given)
inactive: all assays above

NS(=O)(=O)c1cc2c(cc1C(F)(F)F)NCNS2(=O)=O
inactive: all assays above

CCOC(=O)c1cccnc1
inactive: all assays above

O=C(O)c1ccccc1OP(=O)(O)O
inactive: all assays above

Cc1c(I)c(=O)n(-c2ccccc2)n1C
inactive: all assays above

COc1cc(C(=O)NCCCCCC(=O)O)cc(OC)c1OC
not listed: CP260
inactive: all other assays above

CCCCC1(COC(=O)CCC(=O)O)C(=O)N(c2ccccc2)N(c2ccccc2)C1=O
inactive: all assays above

CNCc1ccccc1
inactive: all assays above

CC(CSC(=O)c1ccccc1)C(=O)N1C[C@@H](Sc2ccccc2)C[C@H]1C(=O)O (stereo not given in full)
inactive: all assays above

Cc1c(N(C)C)c(=O)n(-c2ccccc2)n1C
not listed: CP260
inactive: all other assays above

Cc1cccc(Nc2ccccc2C(=O)O)c1C
inactive: all assays above

CN1CCN(C(=O)C2CCCCC2)CC1
inactive: all assays above

N[C@@H](Cc1ccc(O)cc1)C(=O)O
inactive: all assays above
